Experimental findings from PubChem BioAssay (NCI) are described below.

What all share (test): NCI-60 one-dose screen, 48 h (100 = growth as untreated, 0 = no growth, -100 = all killed)
Common to all, as to conditions: 10 µM unless noted

Assay [1] concerns K-562 leukemia.
The subject of assay [2] is MALME-3M melanoma.
Assay [3] deals with MDA-MB-231 breast.
In assay [4] the test system is RXF 393 renal.
The subject of assay [5] is SF-268 CNS.
Assay [6] relates to SF-295 CNS.
Assay [7] concerns SF-539 CNS.
Assay [8] concerns UACC-257 melanoma.
Assay [9] concerns M14 melanoma.
Assay [10] has as its system HCT-15 colon.
In assay [11] the test system is HT29 colon.
Assay [12] has as its system SNB-75 CNS.
Assay [13] has as its system SNB-19 CNS.
The test system of assay [14] is U251 CNS.
The test system of assay [15] is PC-3 prostate.
In assay [16] the test system is SK-MEL-5 melanoma.
For assay [17], the system named is UACC-62 melanoma.
Assay [18] deals with LOX IMVI melanoma.
Assay [19] deals with SK-MEL-28 melanoma.
In assay [20] the test system is SK-MEL-2 melanoma.

The panel holds about 83,000 compounds, 20% with a hit somewhere; the sample as a whole holds those more often.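 Note: values are percent growth. 100 is the growth of untreated cells, values between 100 and 0 indicate rising inhibition; between -100 and 0 indicates cell death.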 Unmarked numbers belong to inactive results. The source made the active and inactive calls. The calls were made as follows: active = growth percent below 10; inactive = the rest.

For `CCCCCCNC(=O)Oc1ccc(/C(=C(/C)c2ccccc2)c2ccc(OCCN3CCCCCC3)cc2)cc1`, the growth is -9.12% (active) in assay [1]; 12.2% in assay [2]; 41.7% in assay [3]; 9.02% (active) in [4]; 62.2% in assay [5]; 36.3% in [6]. The growth was 11.1% in [7]; -2.81% (active) in [8]; -39.7% (active) in assay [9]; 9.9% (active) in [10]; -13.3% (active) in assay [11]; 56% in assay [12]. Also, the growth was 66.7% in assay [13]; 22.1% in assay [14]; 38.7% in [15]; 20.1% in [16]; 44.2% in assay [17]; -14.5% (active) in [18]. Besides, the growth in [19] was 44.4%; in [20], 95.9%.
As to `O=C(O)CCCCCN1C(=O)/C(=C/c2ccc(O)c(O)c2)SC1=S`, the growth in [1] is 100%; in [2], 97.5%; in [3] it was 91.8%; in [4], 124%; in [5], 103%; in [6] it was 99.3%. Also, the growth is 96% in [7]; 108% in [8]; 106% in assay [9]; 101% in assay [10]; 116% in assay [11]; 95.1% in [12]. Besides, the growth in assay [13] was 96.1%; in assay [14], 103%; in assay [15], 117%; in assay [16] it was 98.9%; in assay [17], 96.8%; in [18] it was 108%. For the same compound, the values for the growth in assay [19] and in [20] were 102% and 140%, respectively.
In the case of `CC(=O)Oc1ccccc1C(=O)Nc1ccc(C(=O)/C=C/c2cccs2)cc1`, the growth in assay [1] is 101%; in [2], 104%; in assay [3] it was 113%; in assay [4], 126%; in [5] it was 107%; in assay [6], 99.1%. Further, the growth in assay [7] was 107%; in assay [8] it was 113%; in [9], 107%; in [10], 96.7%; in assay [11], 110%; in assay [12], 113%. For the same compound, the growth in assay [13] was 101%; in assay [14], 99.4%; in assay [15], 103%; in assay [16], 101%; in assay [17], 98.3%; in assay [18] it was 100%. In addition, the growth was 106% in assay [19] and 122% in [20].
Turning to `CC(=O)Oc1ccccc1C(=O)Nc1ccc(C(=O)/C=C/c2ccncc2)cc1`, the growth in assay [1] is 6.54% (active); in assay [2], 86.6%; in assay [3], 33.6%; in [4] it was -4.73% (active); in assay [5] it was 85.5%; in assay [6], 49.5%. Besides, the growth in [7] is 4.63% (active); in [8], 92.4%; in [9], 30.3%; in assay [10], -23.9% (active); in [11], 5.38% (active); in assay [12], 48.4%. The growth was 76% in [13]; 21.1% in assay [14]; 70.4% in [15]; 74% in assay [16]; 50.3% in [17]; -73.6% (active) in [18]. In addition, the growth in assay [19] was 55.8%; in assay [20] it was 108%.
As for `Cc1cccc2sc(/N=C(\N)C(Cl)(Cl)Cl)nc12`, the growth in [1] is 100%; in assay [2] it was 102%; in [3] it was 96.2%; in [4], 120%; in assay [5] it was 94.5%; in assay [6], 94.4%. For the same compound, the growth is 99.4% in [7]; 104% in assay [8]; 101% in assay [9]; 102% in assay [10]; 105% in assay [11]; 81.6% in assay [12]. Further, the growth in assay [13] is 90.3%; in [14] it was 95.1%; in [15], 103%; in assay [16] it was 99.6%; in [17] it was 97.6%; in assay [18], 113%. Besides, the values for the growth in [19] and in assay [20] were 112% and 118%, respectively.
With `CS(=O)(=O)c1ccc(-n2cc(/C=C/C(=O)c3ccc(NC(=O)CO[N+](=O)[O-])cc3)c(-c3ccc(Cl)cc3)n2)cc1`, the growth was 119% in [1]; 100% in [2]; 79.5% in assay [3]; 86.8% in [4]; 111% in assay [5]; 91.2% in [6]. For the same compound, the growth in assay [7] was 92.7%; in [8] it was 97.1%; in assay [9], 91.6%; in assay [10], 96.2%; in assay [11], 108%; in [12], 111%. Besides, the growth in assay [13] was 84.9%; in [14] it was 92.9%; in [15] it was 96.2%; in [16], 98.4%; in assay [17], 83.3%; in [18], 96.9%. Also, the figures for the growth in assay [19] and in [20] were 66.1% and 94.9%, respectively.
On to `Fc1ccc(-c2nc(C(Cl)Cl)nc3cc(-c4ccccc4)nn23)cc1`, for which the growth is 11.4% in assay [1]; -15% (active) in assay [2]; 11.8% in assay [3]; -70.1% (active) in assay [4]; 24% in assay [5]; 6.38% (active) in [6]. Also, the growth in [7] is 32.8%; in [8] it was 1.45% (active); in assay [9], -40.7% (active); in [10], 4.01% (active); in [11], -9.69% (active); in assay [12], -14.7% (active). Moreover, the growth in [13] is 3.82% (active); in [14], -53.6% (active); in assay [15], 31%; in [16] it was 57%; in [17] it was 40.6%; in assay [18], 32.4%. In addition, the growth is -13.8% (active) in assay [19] and 115% in assay [20].
